Active and inactive are the calls of the source.

We go through 14 compounds from PubChem BioAssay.

The target in assay [1] is Albumin (Bos taurus) (UniProt P02769). Description: bovine serum albumin binders on microarray, profiling panel, artefact control for SMM control protein annotation, biochemical, small-molecule microarray, Alexa647 label, 635/667 nm fluorescence (AID 1118).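 Note: score merges 667 nm emission intensity and signal-to-noise per printed compound spot.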 The following applies: BSA-A647 binding, fluorescence 635 nm, higher = more signal.
Albumin (Bos taurus), sequence (P02769 whole entry, looked up): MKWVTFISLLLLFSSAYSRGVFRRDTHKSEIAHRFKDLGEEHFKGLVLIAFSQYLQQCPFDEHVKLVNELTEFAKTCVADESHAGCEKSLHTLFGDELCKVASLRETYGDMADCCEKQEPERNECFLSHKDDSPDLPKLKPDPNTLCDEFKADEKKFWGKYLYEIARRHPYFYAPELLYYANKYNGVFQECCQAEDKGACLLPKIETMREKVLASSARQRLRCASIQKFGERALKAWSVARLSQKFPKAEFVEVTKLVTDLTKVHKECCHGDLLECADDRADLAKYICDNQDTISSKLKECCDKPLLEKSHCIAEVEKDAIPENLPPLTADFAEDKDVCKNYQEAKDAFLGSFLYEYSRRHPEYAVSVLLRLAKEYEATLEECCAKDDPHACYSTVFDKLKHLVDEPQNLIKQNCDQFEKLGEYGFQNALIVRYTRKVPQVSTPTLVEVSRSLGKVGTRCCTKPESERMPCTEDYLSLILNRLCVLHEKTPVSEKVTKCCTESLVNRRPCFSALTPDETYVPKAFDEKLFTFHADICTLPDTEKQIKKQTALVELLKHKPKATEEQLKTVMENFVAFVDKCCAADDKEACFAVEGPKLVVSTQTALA
Assay [2] can be described thus: small-molecule microarray binders of probe aXIP, primary screen, biochemical, NeuroSMM set, 635/667 nm fluorescence (AID 1119).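 Note: probe is the protein aXip251-270 applied at 1 µg/mL to compound-printed slides; binding of probe to printed compounds measured as 667 nm fluorescence plus signal to noise.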 The following applies: higher = more signal, called active from +8 up or from −8 down.
The nature of assay [3]: small-molecule binders of probe aNOTCH3, primary screen, biochemical, small-molecule microarray, 635/667 nm fluorescence (AID 1120).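 Note: probe is a biotin-tagged antibody raised against NOTCH3 rather than NOTCH3 protein; score merges spot fluorescence near 667 nm with spot signal to noise.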 To be noted: higher = more signal.
Assay [4] can be described thus: small-molecule binders of probe aNOTCH2, primary screen, biochemical, small-molecule microarray, 635/667 nm fluorescence (AID 1121).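 Note: score merges feature fluorescence read at 667 nm with its signal to noise.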 To be noted: higher = more signal.
Assay [5] addresses Carbonic anhydrase 2 (Homo sapiens) (UniProt P00918). Description: CAII small-molecule binders, profiling panel, biochemical, small-molecule microarray, Alexa647-labelled CAII (AID 1122). To be noted: CAII-A647 binding fluorescence, higher = more signal.
A short description of assay [6]: COS7 lysate on small-molecule microarray, probe aHis, 635 nm (AID 1123).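 Note: z-score combines 667nm fluorescence intensity with signal-to-noise per printed compound spot.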 To be noted: COS7 cell lysate, fluorescence, higher = more signal.
The nature of assay [7]: compound binding in COS7 lysate, probe aLAP1, primary screen, cell lysate, small-molecule microarray (AID 1124).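 Note: lysate comes from COS7 cells expressing LAP1 and is applied at 0.3 µg/mL; score merges spot fluorescence near 667 nm with signal-to-noise over triplicate slides.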 To be noted: probe aLAP1, fluorescence, higher = more signal.
Assay [8] relates to Sam68 (KHDRBS1). Put plainly: Sam68 small-molecule binders, primary screen, biochemical, small-molecule microarray, 635 nm fluorescence (AID 1125).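 Note: score merges 667 nm channel intensity with signal to noise over triplicate slides.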 The following applies: small-molecule microarray binding, higher = more signal.
In assay [9] the test system is Chordin-like protein 2 (CHRDL2). Description: CHRDL2 small-molecule binders, primary screen, biochemical, small-molecule microarray, 635 nm fluorescence (AID 1126).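 Note: printed compound slides probed with Chrdl2 protein at 4 µg/mL for 1 h at 4 C; score merges 667 nm emission intensity with signal to noise over three replicate slides.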 To be noted: small-molecule microarray binding, fluorescence 635 nm; higher = more signal.
Assay [10] addresses Concanavalin-A (Canavalia ensiformis) (UniProt P02866). Description: ConA small-molecule binders, primary screen, artefact control for SMM control protein annotation, biochemical, small-molecule microarray, Alexa647 label, 635 nm (AID 1127).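 Note: z combines 667 nm emission intensity with signal-to-noise across three replicate slides.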 To be noted: ConA-A647 binding fluorescence, higher = more signal.

Concanavalin-A (Canavalia ensiformis), sequence (P02866 whole entry, looked up): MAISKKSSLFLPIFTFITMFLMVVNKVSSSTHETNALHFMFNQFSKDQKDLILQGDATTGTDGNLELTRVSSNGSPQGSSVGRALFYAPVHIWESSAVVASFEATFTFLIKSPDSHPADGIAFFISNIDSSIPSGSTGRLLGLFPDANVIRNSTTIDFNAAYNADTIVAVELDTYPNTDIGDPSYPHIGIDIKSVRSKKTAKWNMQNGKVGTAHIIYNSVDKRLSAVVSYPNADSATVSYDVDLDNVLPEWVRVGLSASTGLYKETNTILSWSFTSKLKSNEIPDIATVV

`CC(CCN1CCCCc2nc(C)c(C)cc21)=NOC[C@@H](C)[C@H](OCc1ccccc1)C(C)C`: the composite z-score in [1] was -0.303; in assay [3], -0.427; in assay [4] it was -0.298; in assay [5], -0.497; in assay [6] it was -0.31; in assay [7] it was -0.899. The composite z-score in [8] was -0.758; in assay [9] it was -1.78; in assay [10], -1.88. Also, the composite Z-score in assay [2] was -0.461 (inactive).

Take `CCCNC(=O)OC[C@H]1O[C@H](CCON=Cc2ccc(C(=O)N3[C@H](c4ccc(C)cc4)[C@@H](C)CC[C@H]3C(=O)OC)cc2)C=C[C@@H]1Oc1ccc(OC)cc1`: the composite z-score is 0.315 in assay [1]; -0.321 in assay [3]; -0.172 in assay [4]; -0.0309 in assay [5]; 0.526 in [6]; 0.735 in assay [7]. Further, the composite z-score in assay [8] is 1.08; in [9] it was 0.274; in assay [10], 0.279. Moreover, the composite Z-score in assay [2] is 0.0856 (inactive).

On to `CCCCC#C[C@@H]1C=C[C@H](OC(C)=O)[C@@H](COC(C)=O)O1`, for which the composite z-score in assay [1] is 0.678; in assay [3] it was 0.0758; in assay [4] it was -0.0698; in [5] it was -0.0641; in [6], 0.015; in [7], -0.406. Also, the composite z-score in [8] was found to be 0.581; in assay [9], 0.282; in assay [10], 0.475. Also, the composite Z-score in assay [2] was 0.299 (inactive).

`COc1cccc([C@H]2Oc3ccc(OC)cc3C(=NOC[C@@H](C)[C@H](OCc3ccccc3)C(C)C)[C@@H]2O)c1`: the composite z-score in assay [1] was 0.422; in [3], -0.162; in assay [4] it was -0.0512; in assay [5], 0.689; in [6], 0.923; in assay [7], 1.37. Further, the composite z-score in assay [8] is 0.413; in assay [9], -0.269; in [10], 0.0788. Also, the composite Z-score in [2] was 0.237 (inactive).

On to `COc1ccc(O[C@H]2C=C[C@@H](c3ccccc3)O[C@@H]2COC(=O)CCC(C)=NOC[C@@H](O)[C@H]2O[C@@H]3OC(C)(C)O[C@@H]3[C@H]2O)cc1`, for which the composite z-score in assay [1] is -0.0217; in assay [3], -0.0284; in assay [4], -0.101; in [5], 0.325; in assay [6] it was 0.337; in [7] it was -0.123. Besides, the composite z-score worked out at 1.01 in [8], 0.728 in assay [9] and 0.249 in assay [10]. Also, the composite Z-score in [2] is -0.212 (inactive).

For `CC1O[C@H]2C3=C(C(=O)[C@@H]4O[C@@H]4[C@H]3O)[C@@H]1C1[C@@H](C)OC=C3[C@H](O)C4O[C@@H]4C(=NOCc4ccccc4)[C@]312` (stereo not given in full), the composite z-score was -0.26 in [1]; -0.125 in assay [3]; -0.14 in [4]; -0.279 in assay [5]; 0.355 in [6]; -0.136 in [7]. For the same compound, the composite z-score is -0.221 in assay [8], 0.0959 in assay [9] and -0.207 in [10]. Besides, in [2], the composite Z-score is 0.0463 (inactive).

Take `O=c1n(-c2ccccc2)c(=O)n2n1CC[C@@H]1C(=NOCc3ccccc3)[C@H]3O[C@H]3[C@@H](O)[C@@H]12`: the composite z-score is -0.101 in assay [1]; -0.179 in assay [3]; -0.189 in assay [4]; 0.745 in [5]; -0.539 in assay [6]; -0.289 in assay [7]. The composite z-score in [8] is -0.712; in [9] it was -0.0034; in assay [10], -0.073. In assay [2], the composite Z-score is 0.371 (inactive).

`O=C(NN=C1C[C@@H](O)[C@@H](O)[C@@H]2[C@@H]3C(=O)N(C4CCCCC4)C(=O)[C@@H]3CC[C@@H]12)OCc1ccccc1`: the composite z-score in assay [1] was 0.566; in assay [3], -0.0873; in [4] it was -0.258; in assay [5], -0.129; in [6], -0.107; in assay [7], 1.74. Besides, the composite z-score in [8] is -0.881; in assay [9] it was 0.425; in [10], 0.457. Besides, in assay [2], the composite Z-score is -0.243 (inactive).

Take `CCN1C(=O)[C@H]2[C@H]3[C@H](O)[C@H](O)CC(=NNC(=O)OCc4ccc(OC)cc4)[C@@H]3CC[C@H]2C1=O`: the composite z-score in [1] was -0.254; in assay [3] it was 0.0945; in [4], -0.0894; in [5], -0.403; in assay [6], -0.42; in assay [7] it was 0.106. In addition, the composite z-score in [8] is -0.362; in assay [9], 0.0319; in [10], -0.205. In addition, the composite Z-score in assay [2] is 0.0958 (inactive).

For the compound `C[C@@H]1C=CCC(=O)OC[C@H]2O[C@@H](C=C[C@@H]2O)[C@H](C)C=CCC(=O)OC1`, the composite z-score in assay [1] was -0.861; in assay [3] it was 0.0903; in assay [4], -0.0903; in assay [5], -0.5; in assay [6], -1.26; in [7], -0.307. The values for the composite z-score in assay [8], in assay [9] and in assay [10] were -0.419, 1.6 and -1.65, respectively. The composite Z-score in [2] was 4.07 (inactive).

Consider `CCOC(=O)[C@H](Cc1ccccc1)NC(=O)CCC1CC(OC(=O)NCCc2ccc(F)cc2)CC2(CCCC(COC(=O)NCCc3ccc(Cl)cc3)O2)O1` (stereo not given in full), for which the composite z-score in assay [1] was 0.755; in [3], 0.0179; in [4] it was -0.101; in assay [5], 0.283; in assay [6] it was 1.12; in assay [7], 0.416. Further, the composite z-score was 1.23 in assay [8], 0.38 in [9] and 1.03 in [10]. Besides, the composite Z-score in assay [2] was 0.118 (inactive).

As to `O=C1[C@H]2[C@H]3[C@H](O)[C@H](O)CC(=NOC[C@@H](O)COCc4ccco4)[C@H]3CC[C@H]2C(=O)N1Cc1ccccc1`, the composite z-score in assay [1] was -0.13; in assay [3] it was -0.119; in [4] it was -0.192; in assay [5], -0.154; in assay [6] it was -0.867; in [7], -0.343. Moreover, the composite z-score is -0.333 in assay [8], 0.836 in assay [9] and -0.242 in assay [10]. The composite Z-score in assay [2] was 0.48 (inactive).

For `CO[C@@H]1COC(=O)CC=C[C@@H](C)[C@@H]2C=C[C@H](O)[C@@H](COC(=O)CC=C[C@H]1C)O2`, the composite z-score is -0.806 in [1]; -0.124 in assay [3]; -0.166 in assay [4]; -0.257 in assay [5]; -1.01 in [6]; 0.146 in assay [7]. The composite z-score is 0.141 in [8], 1.14 in assay [9] and -0.629 in [10]. In addition, the composite Z-score in [2] was 0.718 (inactive).

Consider `O=C1C2=CC[C@H]3C(=O)N(c4cccc(Oc5ccccc5)c4)C(=O)[C@H]3[C@H]2[C@H](O)[C@@H]2O[C@H]12`, for which the composite z-score was -0.0451 in [1]; 0.0179 in assay [3]; -0.132 in [4]; -0.146 in [5]; 0.19 in assay [6]; -0.0224 in [7]. Also, the composite z-score in [8] came to 0.645; in assay [9], 0.625; in assay [10], 0.443. Further, the composite Z-score in [2] was -0.0708 (inactive).
